A selection: hits, their analogues and other compounds. The true share with any hit is near 18%.
TGFb inhibitor – qHTS for Inhibitors of TGF-b. actives 1.2% (n = 410,000). Potency, µM (doses to about 46.1 µM), for the others: top-dose activity, negative = inhibition, usual class: inhibitors. AID 588855, 2011. HepG2 CAGA-GFP TGF-b/SMAD3 reporter, GFP fluorescence, 18 h; TGF-beta stimulated, 500 pg/mL final; further: potency means the concentration at half of the fitted maximal effect; on the % scale 0 is the no-effect control and ±100 the full control effect; nearly all actives have a fitted effect of over 65% in size
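Smad-responsive CAGA-GFP expression was quantified in HEPG2 cells exposed to compounds and 500 pg/mL final TGF-beta for 18 h at 37 degrees C; unstimulated wells defined full inhibition.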
TDP1 inh – qHTS Assay for Inhibitors of Tyrosyl-DNA Phosphodiesterase (TDP1). Potency, µM (titrated, usually from 130 µM), for inactives: top-dose activity change, negative = inhibition, usual class: inhibitors. actives 0.28% (n = 350,000). recombinant TDP1, AlphaScreen DNA substrate cleavage. Tyrosyl-DNA phosphodiesterase 1 (Homo sapiens), Q9NUW8; further: potency means the concentration at half of the fitted maximal effect; on the % scale 0 is the no-effect control and ±100 the full control effect; nearly all actives have a fitted effect of over 40% in size
Target sequence (Q9NUW8 whole entry, looked up): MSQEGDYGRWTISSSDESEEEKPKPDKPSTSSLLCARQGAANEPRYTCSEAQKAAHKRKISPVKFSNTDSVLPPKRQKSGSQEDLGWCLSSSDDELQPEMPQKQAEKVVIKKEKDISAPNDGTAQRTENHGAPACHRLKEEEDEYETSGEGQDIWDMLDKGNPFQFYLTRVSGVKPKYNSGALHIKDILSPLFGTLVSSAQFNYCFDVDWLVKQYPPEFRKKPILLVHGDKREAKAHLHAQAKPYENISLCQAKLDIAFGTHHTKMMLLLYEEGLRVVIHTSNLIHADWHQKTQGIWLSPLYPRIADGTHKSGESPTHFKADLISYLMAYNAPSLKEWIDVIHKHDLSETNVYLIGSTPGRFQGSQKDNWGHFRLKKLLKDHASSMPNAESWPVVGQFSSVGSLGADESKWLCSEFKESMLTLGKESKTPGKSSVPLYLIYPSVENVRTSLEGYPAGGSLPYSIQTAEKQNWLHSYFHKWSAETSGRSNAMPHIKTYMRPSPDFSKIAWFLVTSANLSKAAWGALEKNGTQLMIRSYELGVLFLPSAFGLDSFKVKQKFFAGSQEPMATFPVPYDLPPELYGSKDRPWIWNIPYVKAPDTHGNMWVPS
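Recombinant human Tdp1 (E. coli-expressed, 1 nM final) preincubated with compounds 15 min at room temperature, then 5'-biotin/3'-phosphotyrosine-FITC DNA substrate (15 nM final) added for 5 min. AlphaScreen beads (10 ug/ml final) added 10 min; cleavage lowers signal.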
TDP1 cell noCPT – qHTS for Inhibitors of human tyrosyl-DNA phosphodiesterase 1 (TDP1): qHTS in cells in absence of CPT. DT40 Tdp1-/- hTDP1 cells, no CPT, ATP luminescence, 48 h. actives 15% (n = 420,000). AID 686978, 2013. Potency, µM (series often up to 46.2 µM), for the others: top-dose activity change, negative = growth inhibition, hits mostly inhibitors; further: potency means the concentration at half of the fitted maximal effect; on the % scale 0 is the no-effect control and ±100 the full control effect; nearly all actives have a fitted effect of over 55% in size
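DT40 Tdp1-/-;hTDP1 cells, no CPT (DMSO vehicle only), 400 cells/well; compounds pin-transferred; ≥48 hr, 37 °C; CellTiter-Glo 30 min RT dark, luminescence read.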
DT40 TDP1 CPT – qHTS for Inhibitors of human tyrosyl-DNA phosphodiesterase 1 (TDP1): qHTS in cells in presence of CPT | chicken DT40 Tdp1-/-;hTDP1 cells + 20 nM CPT, ATP luminescence, 48 h | Potency, µM (series often up to 46.2 µM), for the others: at the highest dose activity change, negative = growth inhibition, usual class: inhibitors | actives 12% (n = 420,000) | AID 686979, 2013; further: potency means the concentration at half of the fitted maximal effect; on the % scale 0 is the no-effect control and ±100 the full control effect; nearly all actives have a fitted effect of over 55% in size
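Chicken DT40 Tdp1-/- cells stably complemented with human TDP1 were seeded at 400 cells/well in medium containing 20 nM camptothecin, exposed to pin-transferred compounds, and grown at 37 °C for at least 48 hr. Viability was read as ATP luminescence.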
IL-1B inflam inh – qHTS for Inhibitors of Inflammasome Signaling: IL-1-beta AlphaLISA Primary Screen | activity change, % at 57.5 µM | AID 743279, 2014 | THP-1 LPS/ATP IL-1B secretion, AlphaLISA, 16 h; active compounds read low | actives 4.7% (n = 360,000); in the data active means activity change below about -50%; inconclusive means mostly about -30% to -49%; further: on the % scale 0 is the no-effect control and ±100 the full control effect
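THP-1 cells pretreated 1 hr with compounds (up to 57.5 uM final), then stimulated with LPS (250 ng/mL final) plus ATP (1.25 mM final); secreted IL-1B measured by AlphaLISA after 16 hr, decreased signal indicating inhibition.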
HepG2 viability – qHTS for Inhibitors of TGF-b: Cytotox Counterscreen; HepG2 CAGA-GFP viability, ATP luminescence, 18 h; Potency, µM (doses to about 46.1 µM), for the others: top-dose activity change, negative = cytotoxicity, actives largely listed as cytotoxic; actives 0.76% (n = 410,000); further: potency means the concentration at half of the fitted maximal effect
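CellTiter-Glo luminescence gave cytotoxicity after 18 hours at 37 degrees C. The cells were HepG2 CAGA-GFP in 1% FBS DMEM, stimulated with 500 pg/mL TGF-beta after compound addition. %Activity was normalised to no-cell wells (complete cell-killing) and DMSO (no toxicity), and curves were fitted and classified.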
Active calls of the source: *; ? = inconclusive; nt = no result given; [ ] = remark or other dose. Unless noted, the call rests on the fitted dose curve; in most records, active means well fitted curve in the direction sought with a large enough effect; inconclusive means small, poorly fitted or top-dose-only effect, or another doubt; inactive means no such curve, though single readings can be large; an effect the other way counts as inactive or inconclusive.

SMILES	TGFb inhibitor	TDP1 inh	TDP1 cell noCPT	DT40 TDP1 CPT	IL-1B inflam inh	HepG2 viability
COc1ccc2[nH]c3c(c2c1)CCNC3C1CC=C(C)CC1 (stereo not drawn)	?	3%	6.5µM*	9.2µM*	-26	-68%
CCSc1nc(-c2cccs2)nc2ccccc12	-18%	-3%	18µM*	15µM*	6	-39%
COC(=O)c1ccc(N2CCC(c3cc(-c4ccc(OC)cc4)n[nH]3)CC2)c([N+](=O)[O-])c1	25%	10%	18µM*	21µM*	-8	-26%
OC1(c2cccnc2)CCN(Cc2ccc3c(c2)CN(Cc2cc(F)ccc2F)CCO3)CC1	nt	nt	?	9%[9.04 µM]	nt	nt
COC(=O)c1[nH]c2cccc(OC)c2c1NC(=O)CN1CCN(c2cccc(OC)c2)C(C)C1 (stereo not drawn)	-29%	3%	15µM*	?	-1	-3%
Cc1ccc(C(=O)N2CCC(Cc3ccccc3)CC2)cc1S(=O)(=O)N1CCOCC1	1%	0%	9.2µM*	?	-18	-31%
CCOC(=O)CNC(=O)N(C)[C@H]1C[C@H]2c3[nH]c4ccccc4c3CCN2C(=O)[C@H]1[C@H](C)O	?	nt	-15%	-5%	14	-2%
CC(=O)c1cc(-c2ccc(F)cc2)n(CCC(=O)NCc2ccccc2C)c1C	4%	1%	?	16µM*	nt	-5%
CSc1ncccc1C(=O)OCC(=O)Nc1ccc2c(c1)CCC2	3%	0%	2%	-2%	-9	16%
Cc1ccc(Cl)cc1N1CCN(CCCNC(=O)c2ccc3nc(N4CCCCC4)sc3c2)CC1	?	5%	12µM*	21µM*	nt	1%
COc1ccc(N2CCN(CCCNC(=O)c3ccc4nc(N5CCCCC5)sc4c3)CC2)cc1	?	8%	?	16µM*	nt	-10%
Cc1ccc(S(=O)(=O)N2CCOCC2)cc1NC(=O)COC(=O)c1cc(=O)c2ccccc2o1	12%	6%	-3%	19%	14	2%
CCOc1ccccc1Nc1nc2ccc(C)cc2n2cnnc12	-7%	nt	-13%	?	0	-10%
O=C(NNC(=O)c1ccccc1F)C1=NN(c2ccccc2)C(=O)CC1	10%	nt	1%	12%	4	18%
COc1ccc2[nH]c(C)c(CCNC(=S)Nc3cc(C)cc(C)c3)c2c1	-8%	11%	?	?	-13	-33%
CCSc1nnc(NC(=O)c2cccc(OCc3c(C)noc3C)c2)s1	20%	9%	-9%	-19%	-22	-21%
CCCCNC(=O)c1cc(-c2ccccc2)sc1N	nt	nt	16µM*	15µM*	?	nt
CN(Cc1cccc(C(F)(F)F)c1)C(=O)C1CCC(=O)N(CC2CCCCC2)C1 (stereo not drawn)	?	3%	16µM*	?	-16	-38%
CCCCN(C(=O)c1cccc(-n2cccc2)c1)c1c(N)n(CCC)c(=O)[nH]c1=O	11%	50µM*	4%	5%	-1	1%
COC(=O)c1c(-c2ccc(Cl)cc2)noc1N1CCN(c2ccccc2F)CC1	2%	-3%	7%	-1%	nt	-14%
CCOC(=O)c1c(C)c(C(=O)Nc2ccc3c(c2)OCO3)c(C)n1C	1%	3%	-4%	1%	0	0%
CN(Cc1ccncn1)C(=O)C1CCC(=O)N(Cc2cccc(C(F)(F)F)c2)C1 (stereo not drawn)	16%	3%[56.1 µM]	-9%	-14%	-4	-3%
CCOC(=O)c1c(C)[nH]c(C)c1S(=O)(=O)N1CCCC(C(=O)N2CCN(c3cccc(C)c3C)CC2)C1 (stereo not drawn)	?	8%	?	15µM*	nt	-52%
COCC1CCCCN1C(=O)c1ccc2oc(CCc3ccccc3)nc2c1 (stereo not drawn)	-30%	2%	?	?	0	-55%
Cc1ccc(NC(=O)COC(=O)COc2cccc3c2OC(C)(C)C3)c(C)c1	?	nt	-15%	0%	10	4%
SMILES	TGFb inhibitor	TDP1 inh	TDP1 cell noCPT	DT40 TDP1 CPT	IL-1B inflam inh	HepG2 viability
COc1cccc(OC)c1C(=O)N1CCN(c2c(Cc3ccccc3)c(C)nc3ncnn23)CC1	?	4%	-21%	-3%	-1	-28%
CCOC(=O)C1CCN(C(=O)Cn2c(=O)cc(C)c3c(C)nn(C)c32)CC1	-38%	1%	18µM*	26µM*	nt	-55%
COC(=O)C1=C(C(=O)OC)[C@]2([C@@H]3C/C=C\CN[C@@H](Cc4ccccc4)C(=O)N3Cc3ccccc3)C=C[C@H]1O2	-13%	nt	?	25µM*	nt	3%
COc1ccc(C)cc1NC(=O)CN1CCN(S(=O)(=O)c2ccc3ccccc3c2)CC1	?	-1%[56.1 µM]	16µM*	16µM*	0	-10%
O=C(Cn1nnc(-c2ccccc2)n1)Nc1cccc(S(=O)(=O)N2CCOCC2)c1	0%	1%	12µM*	?	-9	-22%
COc1ccc(S(=O)(=O)c2cn(C)c3cc(N4CCCCCC4)c(F)cc3c2=O)cc1	-1%	7%	15µM*	18µM*	nt	-6%
COc1ccc(N/C=C/C(=O)c2ccccc2)cc1	1%	nt	?	-18%	-3	-37%
Cc1c(C)n(C)c2ccc(C(=O)Nc3cccc4ccccc34)cc12	4%	12%	?	26µM*	-19	-3%
O=C1CS/C(=N/N=C/c2cccs2)N1Cc1ccc(F)cc1	?	2%	?	18µM*	24	-89%
CN(Cc1ccccc1)C(=O)c1ccc2c(c1)N(Cc1ccccc1Cl)C(=O)c1ccccc1S2	-11%	5%	?	?	nt	-3%
CC1CCN(S(=O)(=O)c2ccc3c(c2)oc(=O)n3CC(=O)NCc2ccc(F)cc2)CC1	?	12%	8.2µM*	12µM*	nt	-27%
O=C(O)c1cccc(NC(=O)c2cccc(S(=O)(=O)N3CCCCC3)c2)c1	4%	2%	-8%	7%	-1	2%
COc1ccc(Cl)cc1NC(=O)CN1CCC(NC(=O)C2CC2)CC1	15%	6%	?	23µM*	20	5%
COc1ccc(C(=O)N/N=C(\C)c2ccc(NC(=O)Cc3ccccc3)cc2)c(OC)c1	10%	1%	-7%	-13%	18	16%
COc1ccc(NC(=O)c2cccc(S(=O)(=O)Nc3ccc(Br)cc3)c2)cn1	-20%	6%	23µM*	?	-80*	-43%
Cc1onc(-c2ccccc2)c1C(=O)Nc1sc2c(c1C(N)=O)CCC2	-12%	4%	?	-25%	-50*	-18%
Cc1nc(N2CCCCC2)c2c(C)c(C(=O)Nc3ccc4c(c3)OCCO4)sc2n1	?	4%	4.1µM*	?	nt	-34%
Cc1ccc[n+](-c2nc([O-])sc2C=O)c1	-20%	28µM*	1%	2%	-1	-18%
COc1cccc(-c2cc3nc(NCc4cccnc4)n(C)c(=O)c3s2)c1	-11%	nt	?	?	23	-17%
Cc1ccc(-c2nn(-c3ccccc3)cc2/C=N/NS(=O)(=O)c2ccccc2)cc1	?	5%	?	29µM*	-21	-29%
